An excerpt weighted towards active compounds, which were near 4% of everything screened.
KKLEB cytotox = CF airway cell cytotoxicity counter-screen | activity change (cytotoxicity), % at 5 µM | AID 602141 | 360,000 compounds, 0.36% hits | KKLEB CF airway cells viability, ATPlite luminescence, overnight; stronger effect = lower value; cells stimulated with P. aeruginosa culture filtrate;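 active = corrected activity change at or below -50% at 5 µM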
HIF-2a block = inhibitors of HIF-2a. 786-0 RCC cells HIF-2a reporter, luciferase luminescence, overnight. AID 624352. inhibition, % at 18.8 µM. 360,000 compounds, 0.72% hits;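 active = inhibition of the luminescence signal of 40% or more relative to plate controls, in a single-dose primary screen at 18.75 µM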
Peg3 promoter = inhibitors of Peg3 promoter; HeLa PEG-Prom luciferase reporter, luminescence, overnight; inhibition, % at 20 µM; 360,000 compounds, 1.7% hits;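 active = inhibition of at least 50% at 20 µM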
TWEAK Fn14 block = blocks TWEAK-Fn14 interaction in a reporter cell assay; TWEAK-stimulated Fn14 reporter cells, luciferase luminescence, 8 h; inhibition, % at 10 µM; 360,000 compounds, 2% hits; AID 1159606; in the data active = inhibition above about 50%
TROY signal inh = inhibitors of TROY-dependent NF-kB signaling; Q293 LMP1-TROYcd NF-kB luciferase reporter, 4 h; inhibition, % at 10 µM; 360,000 compounds, 0.98% hits; AID 1347056;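 active = compounds whose plate-normalised and pattern-corrected inhibition of the luciferase reporter signal at the single screening dose is 50% or more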
CF NFkB inh = cystic fibrosis NF-kB activation inhibition; KKLEB NF-kB-GFP reporter, PAF-induced, GFP fluorescence overnight; inhibition, % at 5 µM; 360,000 compounds, 0.86% hits;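 active = at least 50% inhibition at 5 µM, scaled per plate between neutral and stimulator controls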;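 also: PAF is a Pseudomonas aeruginosa culture filtrate used as stimulus; plate controls were PAF-stimulated DMSO wells for no effect and unstimulated DMSO wells for full effect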
Numbers without * were called inactive; . = no result shown.

SMILES	KKLEB cytotox	HIF-2a block	Peg3 promoter	TWEAK Fn14 block	TROY signal inh	CF NFkB inh
O=C(CSc1ccc(Cl)cc1)N1CCC(c2nc3ccccc3s2)CC1	-11	-7	1	44	25	-7
CCOc1ccc2nc(SCCNS(=O)(=O)c3ccccc3)sc2c1	0	-28	-4	55*	20	19
CCCN(CC1CC1)S(=O)(=O)c1ccc(S(N)(=O)=O)cc1	5	11	18	-13	-10	3
COc1ccc(CNCCC(c2ccc(F)cc2)c2ccc(OC)cc2)cc1 (configuration not stated)	-7	3	76*	-13	3	10
O=C(OCC#CCSc1nnc(-c2cccc3ccccc23)o1)c1cc2ccccc2o1	6	-62	-49	-10	-5	-12
Cc1cc(C(C)(C)C)oc1C(=O)NCCCNC(=O)c1oc(C(C)(C)C)cc1C	1	10	9	74*	.	10
Cc1ccc(N2Cc3ccccc3C2=O)cc1	-14	-178	-179	53*	-14	-32
Oc1ccc(N2CCN(Cc3c(-c4ccccc4)nc4ccccn34)CC2)cc1	-3	-17	-11	-3	-42	23
Cc1nn(C)c(C(=O)Nc2ccc(S(=O)(=O)NC34CC5CC(CC(C5)C3)C4)cc2)c1Br	-5	35	22	45	51*	26
CC(C)(C)OC(=O)NCc1ccc(NC(=O)c2nc[nH]c2C(=O)NCCCCNC(=O)c2[nH]cnc2C(=O)Nc2ccc(CNC(=O)OC(C)(C)C)cc2)cc1	-34	1	93*	5	12	77*
COc1ccccc1CC(NC(C)=O)C(=O)NC1CCN(C(=O)NCc2ccccc2)CC1 (configuration not stated)	-16	12	3	-1	13	1
CC1CC(C)(C)NC(=S)S1 (configuration not stated)	0	9	5	-3	-18	-3
CN(Cc1ccccc1)c1cc2c(c3c1ccn3C)C1CCC2O1 (configuration not stated)	0	-5	-33	3	7	7
COc1ccccc1CN(C)C(=O)c1cc(C)nc2ccccc12	3	16	13	8	13	18
Cc1cccc(/C(N)=N/OC(=O)C23CC4CC(CC(C4)C2)C3)c1	5	-94	-69	35	60*	7
CCOc1ccc(NC(=S)N2CCC(c3ccc(C)cc3)C2)cc1 (configuration not stated)	11	-3	8	9	-13	5
CCOC(=O)c1cnc(-n2nc(C)cc2C)nc1NC1CCCCC1	-5	9	13	49	54*	-6
CNc1c2cccc(C)c2nc2c(C(=O)NCCN(C)C)cccc12	-39	62*	108*	1	-70	95*
O=C1C=CC(=O)c2c(O)c(N3CCN(CCO)CC3)c(Cl)c(O)c21	15	90*	102*	24	1	-23
COc1nc(C)ccc1-c1noc(-c2cccnc2)n1	5	-208	-210	-27	-48	14
CCCCCCCn1c2c(c(=N)c3ccccc31)CCC2	-29	-18	34	56*	46	39
CC(C)(Oc1ccc(Cl)cc1)C(=O)Nc1ccc2oc(=O)ccc2c1	-2	6	18	3	-5	3
COc1cc(OC)c(S(=O)(=O)N2CCCCC2)cc1S(=O)(=O)N1CCCCC1	8	11	6	83*	.	-5
O=C(NCC1CCCCC1)C1(CC2CC(c3cccc(Br)c3)=NO2)CCNCC1 (configuration not stated)	-9	-30	99*	-45	-14	2
CCOc1ccc(NS(=O)(=O)c2ccc(C(=O)NCc3cccnc3)cc2)cc1	4	9	6	4	10	6
SMILES	KKLEB cytotox	HIF-2a block	Peg3 promoter	TWEAK Fn14 block	TROY signal inh	CF NFkB inh
CC(NC(=O)C1CCCN1C(=O)c1cccs1)c1ccc(Cl)cc1Cl (configuration not stated)	12	11	8	1	6	8
Cc1ccccc1-c1nc2sc3c(c2c(=O)n1N)CCCC3	-13	-127	-247	71*	77*	-18
Cc1cc(Br)c(NC(=O)COC(=O)C2CC2C)c(Br)c1 (configuration not stated)	-2	-3	1	-23	-6	-18
Cc1cc2c(cc1C)-c1nnnn1C(C)(C)C2	6	-70	-32	0	-10	14
CC(=O)N1CCN(C(=O)c2ccc(NS(=O)(=O)c3ccc(Cl)c(Cl)c3)cc2)CC1	-3	2	-16	-33	-3	10
O=C(Nc1ccc(-c2csc(Nc3ccccc3)n2)cc1)c1cc([N+](=O)[O-])cc(C(F)(F)F)c1	12	-17	23	66*	19	4
Brc1ccc2c(c1)-c1ccccc1C1=NCCN12	-6	-56	87*	-122	-84	-177
COc1ccc(C(=O)/C(=C/c2cccs2)c2nc3ccccc3o2)cc1	2	-75	-201	51*	52*	-11
O=C(c1ccco1)N(CCCN1CCOCC1)c1nc(-c2ccc(Cl)cc2)cs1	-17	-9	24	0	-4	5
c1ccc(CNc2c3ccccc3nc3ccccc23)cc1	-29	44*	97*	-30	-57	-85
O=C(NCCn1cc(SCc2ccc(F)cc2)c2ccccc21)c1c(F)cccc1F	1	-23	14	38	27	-5
C/C=C(\C)C(=O)OC1[C@H](OC(C)=O)C2(CO)C(CC1(C)C)C1=CCC3C4(C)CCC(O[C@@H]5O[C@H](C(=O)O)[C@@H](O[C@@H]6O[C@H](CO)[C@@H](O)[C@H](O)[C@H]6O)[C@H](O)[C@H]5O[C@H]5O[C@H](CO)[C@@H](O)[C@H](O)[C@H]5O)[C@](C)(CO)C4CCC3(C)[C@]1(C)C[C@H]2O (some centres not stated)	-89*	93*	105*	15	87*	91*
O=C(N/C(=C/c1ccco1)C(=O)N1CCc2ccccc21)c1ccco1	1	13	11	11	-1	3
CCOc1ccc(NC(=O)Cn2cncc2-c2ccc([N+](=O)[O-])cc2)cc1	-45	7	81*	0	-15	-3
COc1ccc2sc(N(CCCN(C)C)C(=O)c3nc4ccccc4s3)nc2c1	10	-82	-57	-2	3	-19
CCOC(=O)C1(Cc2cccc(Cl)c2)CCCN(C(=O)CCNC(C)=O)C1 (configuration not stated)	-7	7	-5	12	0	0
O=C1C(Cl)=C(Nc2ccc3cn[nH]c3c2)C(=O)c2ccccc21	-92*	95*	97*	1	-95	94*
Cc1ccc(-c2nc3ccc([N+](=O)[O-])cc3[nH]2)cc1	2	-97	-118	51*	17	-46
CC1(C)Cc2cccc(OCC(=O)NCCc3ccc(S(N)(=O)=O)cc3)c2O1	-4	10	4	7	-22	8
CCCCNC(=O)C1(C)CCCCN1C(=O)c1sccc1C (configuration not stated)	-9	9	11	-6	-4	20
Cc1cccn2c(=O)c3cc(C(=O)NC4CCCC4)c(=N)n(CCc4ccccc4)c3nc12	-12	-6	69*	-22	-9	-58
COc1ccc(-c2cnc3c(NC=O)cc(-c4ccccc4)cn23)cc1OC	-38	-22	23	15	-28	46
